The values below are quoted from earlier work in PubChem BioAssay AID977611.

By Kd is commonly meant the equilibrium constant for the complex coming apart.

This series can be described thus: PubChem AID 977611. The following applies: PDB protein-ligand complexes, literature Kd.

Out of some 3,900 compounds screened, about 3,900 (100%) were called active. The limit is not given here; nearly all actives have Kd up to about 4200 µM. The set was probably picked from earlier hits. The list shows a part of the results. Numbered stars: 1 amine (or outer) side, 2 acyl side, 3 side chain; on linkers, the order of the positions; unused ones are H or OH. *1 amine or outer side, *2 acyl side, *3 side chain or, on linkers, in order; H or OH if unused. Where a SMILES comes first, the peptide text is derived from it. Non-standard residues stand in square brackets, D forms with d. Square brackets hold non-standard residues; d marks the D form. Residues, ends and D or L forms follow the SMILES beside them. Peptide text beside a SMILES is read from it. [ ]: non-standard residue; d: D form. X3 = CCCCCC[C@](C)(N[C@@H](O)CN)[C@H](O)N([C@@H](CC(C)C)C(=O)[*:2])[*:1]; X1 = CCCC[C@@](C)(N[*:1])C(=O)[*:2]; Orn(CH(NH2)2) = NC(N)NCCC[C@H](N)C(=O)O; X4 = CCCCCC[C@](C)(N[*:1])C(=O)[*:2]; X2 = CCCC[C@](C)(N[*:1])C(=O)[*:2]

Consider `CCCC[C@@](C)(NC(=O)CNC(=O)[C@@H](N)CCC(N)=O)C(=O)N[C@@H](CC(C)C)C(=O)N[C@@H](CC(=O)O)C(=O)N[C@@](C)(CCCC)C(=O)N[C@@H](CC(C)C)C(=O)N[C@@H](CC(=O)O)C(=O)N[C@@H](CC(C)C)C(=O)N[C@@H](C)C(=O)N[C@@H](CO)C(=O)O` (H-QG[X1]LD[X2]LDLAS-OH), for which the dissociation constant (Kd) (protein: 14-3-3 protein zeta/delta, PDB entry 4n7y) is 0.55 µM (active).
Take `CCCCCC[C@](C)(NC(=O)[C@H](CC(=O)O)NC(=O)[C@H](CC(C)C)N[C@@H](O)[C@](C)(CCCCCC)N[C@@H](O)CN)C(=O)N[C@@H](CC(C)C)C(=O)N[C@@H](CC(=O)O)C(=O)N[C@@H](CC(C)C)C(=O)N[C@@H](C)C(=O)N[C@@H](CO)C(=O)O` (H-[X3]D[X4]LDLAS-OH): the Kd (protein: 14-3-3 protein zeta/delta, PDB entry 4n84) is 0.51 µM (active).
Turning to `c1ccc([C@@H]2Nc3ccccc3-c3nc4ccccc4n32)nc1`, where the note is “protein: Retinal rod rhodopsin-sensitive cGMP 3',5'-cyclic phosphodiesterase subunit delta, PDB entry 4jv8”, the equilibrium dissociation constant (Kd) is 1.42 µM (active).
For the molecule `Cc1cc2nc3c(=O)[nH]c(=O)nc-3n(C[C@H](O)[C@H](O)[C@H](O)CO)c2cc1C`, under “protein: putative protease fromBacteroides thetaiotaomicron (ppBat), PDB entry 4d1y”, the dissociation constant (Kd) was 0.074 µM (active).
In the case of `O=C1N[C@@H](c2cccnc2)c2c(-c3ccccc3)n[nH]c21`, for the setting “protein: Gag protein, PDB entry 4j93”, the Kd was 20 µM (active).
As for `O=C(O)c1ccc2c(c1)OCO2`, the equilibrium dissociation constant (Kd) (protein: Pantothenate synthetase (T2A, E77G mutation), PDB entry 4ddk) is 5100 µM (active).
Turning to `O=C(O)CCc1ccc2c(c1)OCO2`, the dissociation constant Kd is 6500 µM (active) (protein: INTEGRASE, PDB entry 4ahr) and 1200 µM (active) (protein: Pantothenate synthetase (T2A, E77G mutation), PDB entry 4ef6).
For the molecule `O=C1NC(=[N+]2CCCC2)Cc2ccccc21`, the Kd (protein: Caspase-6, PDB entry 4n7m) is 3.4 µM (active).
Regarding `O=C(Nc1ccc(OC(F)(F)F)cc1)N(Cc1cccc(-c2nccs2)c1)C1CC1`, the Kd (protein: High affinity nerve growth factor receptor TrkA, PDB entry 4pmp) is 0.4 µM (active).
With `CCc1c(C(=O)NC)[nH]c(C)c1C(C)=O`, the Kd (protein: Bromodomain-containing protein 4, BRD4(1), PDB entry 4lzs) was 16 µM (active).
On to `CCc1c(C(=O)Nc2cc(S(=O)(=O)N(CC)CC)ccc2O)[nH]c(C)c1C(C)=O`, for which the Kd (protein: Bromodomain-containing protein 4, BRD4(1), PDB entry 4lyw) was 237 µM (active).
As to `CC(C)C[C@H](NC(=O)[C@H](CCC(N)=O)NC(=O)CNC(=O)[C@H](CCC(N)=O)NC(=O)[C@@H]1CCCN1C(=O)[C@H](CC(C)C)NC(=O)[C@@H]1CCCN1C(=O)[C@H](CCC(=O)O)NC(=O)[C@@H]1CCCN1C(=O)[C@@H](N)CC(C)C)C(=O)N[C@H](C(=O)N[C@@H](C)C(=O)N[C@@H](Cc1ccc(O)cc1)C(=O)O)[C@@H](C)O`, the dissociation constant (Kd) was 35.2 µM (active) (protein: HLA class I histocompatibility antigen(HLA-B*3501), PDB entry 1zhk) and 9.9 µM (active) (protein: HLA class I histocompatibility antigen(HLA-B*3508), PDB entry 1zhl).
As to `CC[C@H](C)[C@H](NC(=O)[C@H](CCC(=O)O)NC(=O)[C@@H](NC(=O)[C@H](CC(=O)O)NC(=O)CNC(=O)[C@H](Cc1ccc(O[P+](O)(O)O)cc1)NC(=O)[C@H](CC(=O)O)NC(=O)[C@H](CCC(=O)O)NC(=O)[C@@H]1CCCN1C(=O)[C@H](Cc1ccc(O)cc1)NC(=O)[C@@H]1CCCN1C(=O)[C@H](CC(N)=O)NC(=O)[C@@H](N)Cc1ccc(O)cc1)[C@@H](C)CC)C(=O)NCC(=O)O` (H-YNPYPED[X1]GDIEIG-OH), under “protein: insulin receptor subunit beta, PDB entry 3bu6”, the equilibrium dissociation constant (Kd) was 1.3 µM (active).
For the molecule `CC(C)C[C@H](NC(=O)[C@@H](NC(=O)[C@H](C)NC(=O)[C@H](Cc1ccc(O)cc1)NC(=O)[C@H](C)NC(=O)[C@@H]1CCCN1C(=O)[C@@H]1CCCN1C(=O)[C@@H]1CCCN1C(=O)[C@H](C)NC(=O)[C@@H](N)[C@@H](C)O)[C@@H](C)O)C(=O)NCC(=O)O` (H-TAPPPAYATLG-OH), the dissociation constant (Kd) (protein: E3 ubiquitin-protein ligase NEDD4, PDB entry 2m3o) is 5 µM (active).
For `CC[C@H](C)[C@H](NC(=O)[C@H](C)NC(=O)[C@@H]1CCCN1C(=O)[C@@H](NC(=O)[C@@H](N)CC(=O)O)[C@@H](C)CC)C(=O)N[C@@H](Cc1ccc(O)cc1)C(=O)N[C@@H](CCCNC(N)N)C(=O)N[C@@H](Cc1ccc(O)cc1)C(=O)NCC(=O)N[C@@H](CC(C)C)C(=O)N[C@@H](CCC(=O)O)C(=O)NCC(=O)N[C@@H](CC(C)C)C(=O)N[C@@H](CC(C)C)C(=O)O` (H-DIPAIY[Orn(CH(NH2)2)]YGLEGLL-OH), the Kd (protein: CELL DIVISION PROTEIN FTSA, PUTATIVE, PDB entry 4a2a) is 45 µM (active).
